Structures are written as SMILES. The whole screen tested about 63,000 compounds, of which about 1,100 (1.7%) were called active. The entries come from a sample that favours actives as a whole. Potency and affinity values are given separately. Unmarked numbers belong to inactive results. Cut-off read from the data, not from the text of the source: active = cytotoxicity above about 50%; inactive = the rest.

The experiment is described as follows: HPDE-C7 pancreatic duct cell viability loss – fluorescence, HTS (AID 430).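 Note: cells exposed to compound for 48 hours before viability readout; 0% = vehicle and 100% = reference cytotoxic drug.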 The settings on record: HPDE-C7 pancreatic duct cells viability, at 10 µM, hits give high values.
On to `O=C(COC(=O)c1n[nH]c2ccccc12)NC(=O)NCc1ccco1`, for which the cytotoxicity was -1.6%.

On to `Cc1ccc2c(c1)N(CCCC(=O)NCC1COc3ccccc3O1)C(=O)CO2` (stereo unspecified), for which the cytotoxicity is -5.2%. Next, `Cc1cc(C)nc(N2CCC(C(=O)N3CCN(c4cc(Cl)ccc4C)CC3)CC2)n1`: 59.5% (active); `N#Cc1cn(Cc2cccc(Cl)c2)c2ccccc12`: 56.1% (active); `CCCn1c(CN2CCN(C(=O)OCC)CC2)nc2c1c(=O)n(C)c(=O)n2C`: -8.2%. For `COc1ccc(CN2CCN(S(=O)(=O)c3ccccc3)CC2)c(OC)c1`, the cytotoxicity is -0.4%. For the molecule `CCC(C)(NC(=O)c1ccc(=O)[nH]c1)C(=O)NC1CCCC1` (stereo unspecified), the cytotoxicity is -7%.

Regarding `COc1ccc(OC)c(S(=O)(=O)Nc2cc(OC)c(Cl)cc2OC)c1`, the cytotoxicity was 5.6%. Next, `O=C1OCCC1N1C(=O)c2ccccc2S1(=O)=O` (stereo unspecified): -4.1%; `Cc1cc(=O)[nH]c(SCC(=O)NCc2ccco2)n1`: -38.4%; `COC(=O)c1c(NC(=O)c2ccc(Br)s2)sc2c1CCC2`: 53.5% (active). The same measure for `Cc1cc(NC(=O)COC(=O)C(Nc2ccc(C(F)(F)F)cc2Cl)C(C)C)no1` (stereo unspecified): 54.8% (active); for `CCNc1nc(NC(C)C)nc(N(C#N)Cc2ccccc2)n1`: 6.3%. Next, `c1ccc2c(c1)oc1c(NCc3ccc4c(c3)OCO4)ncnc12`: -2.2%.

With `Cc1nc2ccccc2nc1CSc1nncs1`, the cytotoxicity is 3.3%. `Cc1c(C(=O)OC2CCCC2)[nH]c2c1C(=O)CC(c1ccco1)C2` (stereo unspecified): the cytotoxicity is 79.3% (active). The same measure for `O=C1c2ccccc2C(=O)N1CC#CCN1CCN(C2CCCCC2)CC1`: 2.6%. Next, `Cc1ccc(NC(=O)NC2(C(=O)NCc3ccco3)CCCCC2)cc1`: -5.6%. The same measure for `Cc1nn(CCC(=O)O)c2nc(-c3cccnc3)cc(C(F)(F)F)c12`: -17.9%; for `CCNc1nc(NC(C)C)nc(N(C#N)CCOc2ccc(Cl)cc2Cl)n1`: 94.5% (active); for `CCOC(=O)CSC1=C(C#N)C(c2ccc(C)s2)CC(=O)N1` (stereo unspecified): 54.7% (active).

As for `COCCn1c(SCC(=O)N2CCCc3ccccc32)nnc1-c1ccco1`, the cytotoxicity was -4.5%. With `COc1ccc(C(CC(=O)O)NC(=O)c2ccco2)cc1OC` (stereo unspecified), the cytotoxicity was -6.5%. Next, `Cc1ccc(C(=O)CSC2=C(C#N)C(c3ccco3)C3=C(CC(C)(C)CC3=O)N2)cc1` (stereo unspecified): 7.1%; `CCN(CC)CCNc1nc(-c2ccco2)c2c(c1C#N)CC(C)(C)OC2`: -14.1%; `COc1ccc(-c2n[nH]c(C)c2-c2cnn(-c3ccccc3)c2)c(O)c1`: 36.4%.

As to `CCOc1ccccc1NC(=O)CN(c1ccc(C)cc1)S(=O)(=O)c1c(C)noc1C`, the cytotoxicity was -19.7%. As for `COc1cccc(C(=O)Nc2ccc(-c3nc4ccccc4o3)c(O)c2)c1`, the cytotoxicity is 15.3%. As for `CC1CCCN(C(=O)CSc2nnc(-c3cccnc3)n2C2CCCCC2)C1` (stereo unspecified), the cytotoxicity was -23.2%. The same measure for `Cc1cccc(N2CCN(C(=O)c3ccncc3)CC2C)c1` (stereo unspecified): -2.2%. Regarding `COc1ccc(CN(C2CCCC2)S(=O)(=O)c2ccc(-n3cnnn3)cc2)cc1OC`, the cytotoxicity is -39.1%. On to `CCOC(=O)Nc1ccc2c(c1)N(C(=O)CN1CCN(C)CC1)c1ccccc1S2`, for which the cytotoxicity was 5.2%. The same measure for `Cc1ccccc1S(=O)(=O)Cc1ccc(C(=O)N2CCN(c3cccc(C)c3C)CC2)o1`: 87.9% (active); for `N#Cc1cc2c(nc1SCC(=O)NCc1ccc3c(c1)OCO3)CCCCC2`: -27.8%. Turning to `Cc1cc(C)c2c(CC(=O)NCc3ccco3)coc2c1`, the cytotoxicity is 4.1%. Regarding `CCN1CCCC1CN(Cc1cc2cc(C)cc(C)c2[nH]c1=O)C(=O)Nc1ccccc1OC` (stereo unspecified), the cytotoxicity is 15.1%. For the molecule `CCCCS(=O)CC(COc1ccc(Cl)cc1)OC(=O)c1ccccc1` (stereo unspecified), the cytotoxicity is -8.9%. The same measure for `CCOc1ccc2[nH]c(=O)c(CN(Cc3cccs3)C(CC)c3nnnn3C(C)(C)CC)cc2c1` (stereo unspecified): 59% (active). The same measure for `CCOC(=O)N1CCN(C(=O)C2CCC(C(=O)N3CCN(C(=O)OCC)CC3)CC2)CC1` (stereo unspecified): -3.2%; for `CCc1nnc(NC(=O)c2ccc(S(=O)(=O)N3CCCCC3C)cc2)s1` (stereo unspecified): -15%; for `COc1ccc(C(=O)NCC(C)CN(C)C)cc1` (stereo unspecified): -2.3%. In the case of `O=c1c2c3nc4ccccc4nc3n(/N=C/c3cccs3)c2ncn1-c1ccccc1`, the cytotoxicity was -19.9%.

With `O=C(Oc1c(Cl)cc(Cl)c2cccnc12)N1CCOCC1`, the cytotoxicity is 3.3%. `COc1ccc(Nc2oc(-c3ccccc3Cl)nc2C#N)cc1`: the cytotoxicity was 57.9% (active). Turning to `CC1(C)Cc2c(c(=S)nc(-c3ccccc3)n2CCN2CCOCC2)CO1`, the cytotoxicity was -21.2%. The same measure for `CCOC(=O)c1ccc(NC(=O)CCc2nc(-c3ccccc3Cl)no2)cc1`: 74.8% (active); for `O=C1CC(N2CCN(C3CC(=O)N(CCc4ccccc4)C3=O)CC2)C(=O)N1CCc1ccccc1` (stereo unspecified): -9.9%. The same measure for `CC(=O)Oc1cccc2c1C(=O)c1c(OC(C)=O)cc(C(=O)O)cc1C2=O`: 25.5%. In the case of `Cc1cc(C)nc(NCCCc2ccccc2)n1`, the cytotoxicity was -5.9%. Next, `O=C(Nc1nnc(-c2cccs2)o1)c1cccc(Oc2ccccc2)c1`: 50.4% (active); `O=C1c2ccccc2C(=O)N1Cc1ccco1`: -1.5%; `Cc1ccc(CS(=O)(=O)CCC(=O)NCCN2CCCCC2C)cc1` (stereo unspecified): 7.5%.

For `COc1cccc(CNC(=O)C2CCN(S(=O)(=O)N3CCCC3)CC2)c1`, the cytotoxicity is -7.2%. Next, `Cn1c(Cn2nnc3ccccc32)nnc1SCC(=O)N1c2ccccc2CCc2ccccc21`: -18%; `CCc1nnc(NC(=O)CSc2nnc(-c3ccccc3O)n2-c2ccc(C)cc2C)s1`: 73.5% (active); `COc1ccccc1NC(=O)CSc1nnnn1-c1ccc2c(c1)OCO2`: -9.1%. The same measure for `CCC(=O)N1CCc2cc(S(=O)(=O)NCCN3CCC(C)CC3)ccc21`: -1.8%; for `COc1ccc([C@@H]2[C@H]3CN(C(C)=O)CC=C3C(C#N)=C(N)C2(C#N)C#N)c2ccccc12`: -8.9%. The same measure for `Cc1ccc(-c2cc(C(=O)N3CCOCC3)c3ccccc3n2)cc1`: -8.5%; for `CC(C)n1c(SCC(N)=O)nc2c1c(=O)n(C)c(=O)n2C`: -8.7%.

`O=S(=O)(NCC1CC1)c1cccc(S(=O)(=O)N2CCCC2)c1`: the cytotoxicity was -7.4%. `O=C(Sc1nnnn1C1CCCCC1)c1cccs1`: the cytotoxicity was -11.4%. Next, `COCCNS(=O)(=O)c1cccc2cccnc12`: -7.9%; `O=C(CSc1nc2ccccc2o1)Nc1ccccc1`: -13.9%. Next, `CC1Cc2ccccc2N1C(=O)CSc1ncccc1C(=O)O` (stereo unspecified): -4.3%; `CCCCCCSC1=C(C#N)C(c2ccc(C)o2)CC(=O)N1` (stereo unspecified): -8%.

For the molecule `CCOC(=O)c1cnc2c(C(=O)OC)cccc2c1NCCN1CCOCC1`, the cytotoxicity was -10.4%.

For `O=C(Nc1ccccc1C(=O)N1CCCC1)C1CCN(c2ncccn2)CC1`, the cytotoxicity was -9.4%. Next, `O=C(c1cccs1)N(Cc1cccc(Cl)c1)C1CCS(=O)(=O)C1` (stereo unspecified): -4.1%; `CCC(=O)Nc1c2c(nn1-c1ccc(C)cc1C)CSC2`: -2.4%. The same measure for `CC(=NC1CCCC1)c1c(C)[nH]n(-c2nc3ccccc3s2)c1=O`: -9.3%. Next, `O=C(Nc1ccc(CN2CCOCC2)cc1)c1cc2ccccc2o1`: -0.1%; `CN1Cc2c(N3CCOCC3)nc(SCc3ccccc3)c(C#N)c2CC1(C)C`: 51.3% (active); `CC1=C(C(=O)NCc2ccccc2)C(c2ccc(C)o2)n2ncnc2N1` (stereo unspecified): -15%.

For `COc1ccc(-c2nc3cc(NC(=O)c4ccc5c(c4)OCO5)ccc3o2)cc1`, the cytotoxicity is 1.2%. For the molecule `Nc1nc(-c2ccccc2)cc(C(F)(F)F)n1`, the cytotoxicity is -0.7%. Take `O=C(c1cccc(COc2ccc(Cl)cc2Cl)c1)N1CCN(c2ccccn2)CC1`: the cytotoxicity was 77.5% (active). Next, `Nc1c(C(=O)NC2CCCC2)c2nc3ccccc3nc2n1N`: 11.6%; `CCNC(=O)NC(=O)C(C)Oc1ccc(C(=O)OC)cc1` (stereo unspecified): 2.8%; `CC1(C)C2CC=C(/C=N/n3cnnc3)C1C2` (stereo unspecified): -4.1%.

On to `COc1ccc(CN(C(=O)CSc2nnc(-c3ccc(F)cc3)o2)c2ccc(F)cc2)cc1`, for which the cytotoxicity is 3%. The same measure for `CCOC(=O)Nc1cccc(Nc2ccccc2)c1`: 4.6%; for `O=C(Nc1ccc(Cl)cc1)c1cc2nc(-c3ccco3)cc(C(F)(F)F)n2n1`: 66.2% (active).

Regarding `CC1(C)c2ssc(=S)c2-c2ccccc2N1C(=O)c1ccco1`, the cytotoxicity was -13.6%. Next, `O=C(NCCc1ccccc1)C1CCCN(S(=O)(=O)c2cccc3nsnc23)C1` (stereo unspecified): -0.3%; `CCNC(=O)C1CC(=O)N(c2ccc(Br)cc2)C1` (stereo unspecified): -12.4%; `O=C(CSc1ncc(-c2ccc(F)cc2)n1Cc1ccco1)Nc1ccc2c(c1)OCO2`: 72.6% (active). `COc1cc(C)c(C(C)C)cc1S(=O)(=O)N1CCN(C)CC1`: the cytotoxicity was -22.7%. The same measure for `CSc1nnc2n(-c3ccccc3)c(=O)c3c4c(sc3n12)CCC4`: 11.5%. Next, `C=CCn1c(SCC(=O)N2CCN(C(=O)c3ccco3)CC2)nc2sc(CC)cc2c1=O`: -4.1%; `O=C(O)C1C2C=CC3(CN(Cc4ccncc4)C(=O)C13)O2` (stereo unspecified): -13.4%; `CCOC(=O)c1c(CN2CCCCC2)n(C)c2cc(Br)c(OC)cc12`: 8.3%. For `CC(=O)Nc1c2c3c(cccc3n(C)c1=O)C(=O)c1ccccc1-2`, the cytotoxicity was -6.7%. As to `Cc1nc(Nc2ccncc2)c2oc3ccccc3c2n1`, the cytotoxicity was -28.9%. As for `CCC(C)Oc1cccc(C(=O)Nc2ccccc2N2CCOCC2)c1` (stereo unspecified), the cytotoxicity is 1.7%. Take `O=C(O)C1CC=CCC1C(=O)Nc1ccc(S(=O)(=O)N2CCCc3ccccc32)cc1` (stereo unspecified): the cytotoxicity was 30.6%.

Source of the values: PubChem BioAssay AID430 (Sanford-Burnham Center for Chemical Genomics, 2006).
